# Data reported in PubChem BioAssay (NCI).
# The panel holds about 79,000 compounds, 15% with a hit somewhere; the sample as a whole holds those more often. Active and inactive are the calls of the source. No stated cut-off is given here; in the data, active means growth inhibition above about 70%; inactive means the rest.
# Experiment: NCI Yeast Anticancer Drug Screen. Data for the sgs1 mgt1 strain (AID 161);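 further: 0% = growth of cultures given vehicle only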
# Details: S. cerevisiae sgs1 mgt1 strain, at 50.0 µM (retest, dose inferred, filed as 5.0), stronger effect = higher value
# In short: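 Read-out: growth inhibition vs vehicle controls. Cells: mutant yeast strain deficient in DNA damage repair.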
row,SMILES,growth inhibition
1,O=C1C(Cl)=C(N2C(=O)CCC2=O)C(=O)c2ccccc21,100% (active)
2,C/C(=N\NC(=S)N1CCCC1)c1nc2ncccc2[nH]1,95% (active)
3,Clc1ccc(CN2COc3c(cc(Cl)c4cccnc34)C2)cc1Cl,98% (active)
4,O=[N+]([O-])C1=Cc2ccccc2S(=O)(=O)CC1,95% (active)
5,O=C1CNCCCN2CCN(CCCNCC(=O)Nc3ccc(cc3)S(=O)(=O)c3ccc(cc3)NC(=O)CNCCCN3CCN(CCCNCC(=O)Nc4ccc(cc4)S(=O)(=O)c4ccc(cc4)N1)CC3)CC2,99% (active)
6,O=C(Nc1ccccc1-c1nn(CN2CCNCC2)c(=S)n(CN2CCNCC2)c1=O)C(F)(F)F,13% (inactive)
7,O=[N+]([O-])c1ccc(/C(=C\c2ccccc2)Cn2ccnc2)cc1,92% (active)
8,Cc1ccc(S(=O)(=O)NNC2Oc3cc4c(cc3C(c3ccccc3O)C2C)OCO4)cc1 (stereo not given),98% (active)
9,CN(C)C(=O)/N=c1\ss/c(=N\C(=S)N(C)C)n1-c1ccccc1,95% (active)
10,Cn1c(=O)cc[nH]c1=O,2% (inactive)
11,Clc1ccc(C2=CCN3CC=C(c4ccc(Cl)cc4)C23)cc1,46% (inactive)
12,CCOC(=O)C(Cc1cn(S(=O)(=O)c2ccccc2)c2ccccc12)(NC(C)=O)C(=O)OCC,30% (inactive)
13,BrCC1(CBr)COC1,56% (inactive)
14,O=C1CC(O)C=C1Nc1ccc(Cl)cc1 (stereo not given),4% (inactive)
15,COc1cc(NCCCCCNC(C)C)c2ncc(C)c(C)c2c1,23% (inactive)
16,Cc1ccc(C(c2ccc(N(C)C)cc2)c2ccc(N(C)C)cc2)cc1,95% (active)
17,CCOC(=O)c1cc2c(nc1NCc1ccc(OC)c(OC)c1)/C(=C/c1ccccc1)CCCC2,94% (active)
18,O=C1c2cccc3cc4ccccc4c(c23)C(=O)N1CCCNCCNCCCN1C(=O)c2cccc3cc4ccccc4c(c23)C1=O,98% (active)
19,CCOCCNc1ncnc2c1cnn2C,-6% (inactive)
20,O=Cc1ccc(-c2nccc3c2[nH]c2ccccc23)o1,20% (inactive)
21,O=c1oc2ccccc2c(O)c1C1=N/C(=N/N=C/c2ccc(Cl)cc2)SC1,97% (active)
22,Cc1ccccc1Oc1ccccc1N,1% (inactive)
23,CCCCCCC(=O)Nc1ccc(OC(=O)CCCCCC)c(=O)cc1,99% (active)
24,CC(=O)C(C(C)=O)C1C=CC=CC=C1,90% (active)
25,C/C=C1\CC(C)(CC)C(C#N)(C#N)C(N)=C1C#N (stereo not given),-4% (inactive)
26,Cc1cc(Cc2ccc(Cl)cc2)ccc1O,99% (active)
27,CCN(CC)CC(O)c1ccnc2c(O)cccc12 (stereo not given),33% (inactive)
28,Nc1ccc(O)c2c1C(=O)c1ccccc1C2O (stereo not given),97% (active)
29,CC(=O)OC1CCC2(C)C(CCC3C4=CCC(C5COC(=O)C5)C4(C)CCC32)C1 (stereo not given),88% (active)
30,CCN(CC)CCOc1ccc(NC(=S)Nc2ccc(OCC(C)C)cc2)cc1,76% (active)

# Same assay, conditions: S. cerevisiae sgs1 mgt1 strain, at 50.0 µM, stronger effect = higher value
row,SMILES,growth inhibition
1,O=C1C(Cl)=C(N2C(=O)CCC2=O)C(=O)c2ccccc21,91.6% (active)
2,C/C(=N\NC(=S)N1CCCC1)c1nc2ncccc2[nH]1,83.2% (active)
3,Clc1ccc(CN2COc3c(cc(Cl)c4cccnc34)C2)cc1Cl,70.6% (active)
4,O=[N+]([O-])C1=Cc2ccccc2S(=O)(=O)CC1,92.7% (active)
5,O=C1CNCCCN2CCN(CCCNCC(=O)Nc3ccc(cc3)S(=O)(=O)c3ccc(cc3)NC(=O)CNCCCN3CCN(CCCNCC(=O)Nc4ccc(cc4)S(=O)(=O)c4ccc(cc4)N1)CC3)CC2,99% (active)
6,O=C(Nc1ccccc1-c1nn(CN2CCNCC2)c(=S)n(CN2CCNCC2)c1=O)C(F)(F)F,12.6% (inactive)
7,O=[N+]([O-])c1ccc(/C(=C\c2ccccc2)Cn2ccnc2)cc1,71.3% (active)
8,Cc1ccc(S(=O)(=O)NNC2Oc3cc4c(cc3C(c3ccccc3O)C2C)OCO4)cc1 (stereo not given),95.7% (active)
9,CN(C)C(=O)/N=c1\ss/c(=N\C(=S)N(C)C)n1-c1ccccc1,72% (active)
10,Cn1c(=O)cc[nH]c1=O,5.45% (inactive)
11,Clc1ccc(C2=CCN3CC=C(c4ccc(Cl)cc4)C23)cc1,100% (active)
12,CCOC(=O)C(Cc1cn(S(=O)(=O)c2ccccc2)c2ccccc12)(NC(C)=O)C(=O)OCC,70% (active)
13,BrCC1(CBr)COC1,7.75% (inactive)
14,O=C1CC(O)C=C1Nc1ccc(Cl)cc1 (stereo not given),98.7% (active)
15,COc1cc(NCCCCCNC(C)C)c2ncc(C)c(C)c2c1,61.4% (inactive)
16,Cc1ccc(C(c2ccc(N(C)C)cc2)c2ccc(N(C)C)cc2)cc1,93.8% (active)
17,CCOC(=O)c1cc2c(nc1NCc1ccc(OC)c(OC)c1)/C(=C/c1ccccc1)CCCC2,91.8% (active)
18,O=C1c2cccc3cc4ccccc4c(c23)C(=O)N1CCCNCCNCCCN1C(=O)c2cccc3cc4ccccc4c(c23)C1=O,86.5% (active)
19,CCOCCNc1ncnc2c1cnn2C,13.1% (inactive)
20,O=Cc1ccc(-c2nccc3c2[nH]c2ccccc23)o1,19.1% (inactive)
21,O=c1oc2ccccc2c(O)c1C1=N/C(=N/N=C/c2ccc(Cl)cc2)SC1,4.05% (inactive)
22,Cc1ccccc1Oc1ccccc1N,69.8% (inactive)
23,CCCCCCC(=O)Nc1ccc(OC(=O)CCCCCC)c(=O)cc1,99.3% (active)
24,CC(=O)C(C(C)=O)C1C=CC=CC=C1,91.8% (active)
25,C/C=C1\CC(C)(CC)C(C#N)(C#N)C(N)=C1C#N (stereo not given),-4.35% (inactive)
26,Cc1cc(Cc2ccc(Cl)cc2)ccc1O,99.2% (active)
27,CCN(CC)CC(O)c1ccnc2c(O)cccc12 (stereo not given),71.7% (active)
28,Nc1ccc(O)c2c1C(=O)c1ccccc1C2O (stereo not given),83.8% (active)
29,CC(=O)OC1CCC2(C)C(CCC3C4=CCC(C5COC(=O)C5)C4(C)CCC32)C1 (stereo not given),84.7% (active)
30,CCN(CC)CCOc1ccc(NC(=S)Nc2ccc(OCC(C)C)cc2)cc1,81.8% (active)
